# Calls of active or inactive are those of the source. Unless noted, the rule behind the calls is not given here.
# Legend:
# [1] = test system: Wnt5a (protein binding on small-molecule microarray); test: small molecules binding Wnt5a protein – biophysical, small-molecule microarray, 635/667 nm fluorescence, primary screen (AID 1142); conditions: 635 nm fluorescence, higher = more signal;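 note: fluorescence read at 667 nm with signal to noise per printed feature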
# [2] = ATP-based viability of Huh7 replicon cells – cell-based, CellTiter-Glo luminescence, basal, 48 h, cytotoxicity control for HCV replication inhibitor project, primary screen (AID 1143); conditions: higher = more signal, called active from +8 up or from −8 down;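 note: Huh7 hepatoma cells carrying a hepatitis C replication reporter with no stimulus; test concentration not given here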
# [3] = Pseudomonas biofilm growth suppression – PAO1 strain, BacTiter-Glo luminescence, LB-PBS, primary screen (AID 1144); conditions: P. aeruginosa PAO1 biofilm, 12 h, higher = more signal
# [4] = basal CRE-LacZ reporter activity in PC12 – cell-based, unstimulated, primary screen (AID 1145); conditions: no forskolin, luminescence, 4.5 h, higher = more signal, called active from +8 up or from −8 down
# [5] = forskolin-driven CRE-LacZ activity in PC12 – cell-based, CRE-LacZ reporter, forskolin-stimulated, primary screen (AID 1146); conditions: luminescence, 4.5 h, higher = more signal, called active from +8 up or from −8 down;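 note: PC12 cells with 6xCRE LacZ reporter stimulated by forskolin 10 µM; beta-galactosidase reporter signal reflecting CREB driven transcription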
# [6] = target: Streptavidin (Streptomyces avidinii) (UniProt P22629); test: compounds binding control protein streptavidin – biophysical, small-molecule microarray, 635/667 nm fluorescence, artefact control for SMM compound annotation, primary screen (AID 1147); conditions: higher = more signal;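 note: signal reflects streptavidin binding to arrayed compounds as a control protein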
# [7] = probe aInhba binding on compound microarray – biochemical, small-molecule microarray, 635/667 nm fluorescence, primary screen (AID 1148); conditions: higher = more signal;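 note: score merges 667nm spot fluorescence with signal-to-noise for antibody binding to printed compounds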
# Torsin-1A (Homo sapiens) [8] = target: Torsin-1A (Homo sapiens) (UniProt O14656); test: TOR1A wild-type binding on microarray – cell lysate, small-molecule microarray, lysate, 635/667 nm, primary screen (AID 1149); conditions: COS7 hTOR1A-WT lysate, 635 nm fluorescence, higher = more signal
# Torsin-1A (Homo sapiens) [9] = target: Torsin-1A (Homo sapiens) (UniProt O14656); test: torsin A mutant lysate binding on microarrays – cell lysate, small-molecule microarray, COS7 lysate, 635/667 nm fluorescence, primary screen (AID 1150); conditions: COS7 hTOR1A mutant lysate, 635 nm fluorescence, higher = more signal;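 note: score pools 667 nm emission and signal to noise measuring lysate protein binding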
# [10] = test system: Sonic hedgehog protein (Shh); test: Sonic hedgehog microarray binding compounds – biochemical, small-molecule microarray, 635/667 nm fluorescence, primary screen (AID 1151); conditions: 635 nm fluorescence, higher = more signal;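 note: Shh protein binding to compounds spotted on small-molecule microarray slides; score combines spot fluorescence intensity with signal-to-noise across triplicate slides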
# [11] = optical density shifts of acrAB sulA E. coli – strain DRC41, OD650, 48 h, E. coli filamentation inducer project, primary screen (AID 1152); conditions: higher = more signal, called active from +8 up or from −8 down;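 note: E. coli MC1000 strain DRC41 lacking acrAB efflux pump and sulA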
# [12] = probe aLefty1 binding on compound microarray – biochemical, small-molecule microarray, 635/667 nm fluorescence, primary screen (AID 1153); conditions: higher = more signal;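 note: score merges spot fluorescence with signal-to-noise ratio from the scanned slide images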
# [13] = plasmodial surface anion channel blockers, osmotic lysis – cell-based, P. falciparum Indochina, OD700, 1 h, primary screen (AID 1154); conditions: P. falciparum Indochina infected RBC osmotic lysis, higher = more signal, called active from +8 up or from −8 down
# [14] = plasmodial surface anion channel blockers, osmotic lysis – cell-based, P. falciparum Indochina, OD700, 2 h, primary screen (AID 1155);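 note: lysis reports solute entry through the parasite surface anion channel PSAC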; conditions: P. falciparum Indochina infected erythrocytes, higher = more signal, called active from +8 up or from −8 down
# [15] = changes in parasitized red cell lysis, either direction – P. falciparum Indochina, OD700, 3 h, PSAC antagonist project, primary screen (AID 1156); conditions: P. falciparum-infected erythrocytes, osmotic lysis, higher = more signal, called active from +8 up or from −8 down
# [16] = plasmodial surface anion channel blockers, osmotic lysis – cell-based, P. falciparum Indochina, OD700, 18 h, primary screen (AID 1157); conditions: P. falciparum Indochina infected erythrocytes, osmotic lysis OD700, 18 h; higher = more signal, called active from +8 up or from −8 down
# [17] = S6 kinase pathway phospho-S6 level changes – cell-based, A549, cytoblot, luminescence, serum-stimulated, primary screen (AID 1158); conditions: 5 h, higher = more signal;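 note: serum-stimulated A549 lung adenocarcinoma cells; signal is phosphorylated S6 detected by cytoblot immunostaining with HRP secondary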
# [18] = target: NADPH oxidase 2 (Homo sapiens) (UniProt P04839); test: compounds shifting NOX2 Amplex Red fluorescence – cell-based, HEK293-NOX2, PMA-stimulated, NOX inhibitor project, primary screen (AID 1159); conditions: 45 min, higher = more signal, called active from +8 up or from −8 down; note: test concentration not given here
# [19] = target: NADPH oxidase 4 (Homo sapiens) (UniProt Q9NPH5); test: compounds shifting NOX4 Amplex Red fluorescence – cell-based, HEK293-NOX4, tetracycline-induced, NOX inhibitor project, primary screen (AID 1160); conditions: HEK293-NOX4, Amplex Red H2O2 fluorescence, 45 min; higher = more signal, called active from +8 up or from −8 down
# [20] = target: NADPH oxidase 5 (Homo sapiens) (UniProt Q96PH1); test: compounds shifting NOX5 Amplex Red fluorescence – cell-based, HEK293-NOX5, NOX inhibitor project, primary screen (AID 1161); conditions: HEK293-NOX5, ionomycin, 45 min, higher = more signal
# NADPH oxidase 5 (Homo sapiens), sequence (Q96PH1 whole entry, looked up): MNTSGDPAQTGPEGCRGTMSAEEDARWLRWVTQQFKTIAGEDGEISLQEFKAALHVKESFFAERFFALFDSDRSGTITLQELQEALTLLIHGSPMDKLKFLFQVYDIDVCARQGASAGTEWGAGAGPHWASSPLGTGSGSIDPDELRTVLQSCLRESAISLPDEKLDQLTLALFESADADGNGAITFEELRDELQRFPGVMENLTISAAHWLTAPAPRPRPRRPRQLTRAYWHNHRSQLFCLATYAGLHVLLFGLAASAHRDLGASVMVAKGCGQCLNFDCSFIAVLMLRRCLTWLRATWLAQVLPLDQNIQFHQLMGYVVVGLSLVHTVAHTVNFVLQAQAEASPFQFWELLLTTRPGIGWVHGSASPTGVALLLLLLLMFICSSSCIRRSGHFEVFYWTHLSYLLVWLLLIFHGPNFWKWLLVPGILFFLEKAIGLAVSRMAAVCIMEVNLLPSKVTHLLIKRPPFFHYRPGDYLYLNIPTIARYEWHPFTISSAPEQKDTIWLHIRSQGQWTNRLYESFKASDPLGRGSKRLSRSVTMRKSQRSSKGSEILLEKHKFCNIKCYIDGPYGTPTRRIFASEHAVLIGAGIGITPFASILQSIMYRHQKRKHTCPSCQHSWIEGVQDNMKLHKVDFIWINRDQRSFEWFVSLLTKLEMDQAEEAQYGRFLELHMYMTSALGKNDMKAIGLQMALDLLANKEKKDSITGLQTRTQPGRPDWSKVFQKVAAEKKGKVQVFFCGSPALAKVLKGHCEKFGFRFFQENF
# Torsin-1A (Homo sapiens), sequence (O14656 whole entry, looked up): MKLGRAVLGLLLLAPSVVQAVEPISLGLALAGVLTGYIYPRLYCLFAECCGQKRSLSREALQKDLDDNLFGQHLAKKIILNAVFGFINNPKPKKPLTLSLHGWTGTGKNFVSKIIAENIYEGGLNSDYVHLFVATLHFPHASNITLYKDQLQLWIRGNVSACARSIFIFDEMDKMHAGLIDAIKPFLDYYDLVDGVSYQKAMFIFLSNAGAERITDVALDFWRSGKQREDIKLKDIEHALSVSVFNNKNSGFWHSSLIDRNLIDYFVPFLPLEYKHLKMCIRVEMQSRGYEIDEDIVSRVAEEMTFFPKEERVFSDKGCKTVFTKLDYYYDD
# Streptavidin (Streptomyces avidinii), sequence (P22629 whole entry, looked up): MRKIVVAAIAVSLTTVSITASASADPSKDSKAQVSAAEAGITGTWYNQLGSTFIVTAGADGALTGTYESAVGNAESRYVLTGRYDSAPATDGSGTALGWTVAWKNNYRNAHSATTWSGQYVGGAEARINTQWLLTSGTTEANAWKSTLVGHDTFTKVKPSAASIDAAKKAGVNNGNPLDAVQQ
# NADPH oxidase 4 (Homo sapiens), sequence (Q9NPH5 whole entry, looked up): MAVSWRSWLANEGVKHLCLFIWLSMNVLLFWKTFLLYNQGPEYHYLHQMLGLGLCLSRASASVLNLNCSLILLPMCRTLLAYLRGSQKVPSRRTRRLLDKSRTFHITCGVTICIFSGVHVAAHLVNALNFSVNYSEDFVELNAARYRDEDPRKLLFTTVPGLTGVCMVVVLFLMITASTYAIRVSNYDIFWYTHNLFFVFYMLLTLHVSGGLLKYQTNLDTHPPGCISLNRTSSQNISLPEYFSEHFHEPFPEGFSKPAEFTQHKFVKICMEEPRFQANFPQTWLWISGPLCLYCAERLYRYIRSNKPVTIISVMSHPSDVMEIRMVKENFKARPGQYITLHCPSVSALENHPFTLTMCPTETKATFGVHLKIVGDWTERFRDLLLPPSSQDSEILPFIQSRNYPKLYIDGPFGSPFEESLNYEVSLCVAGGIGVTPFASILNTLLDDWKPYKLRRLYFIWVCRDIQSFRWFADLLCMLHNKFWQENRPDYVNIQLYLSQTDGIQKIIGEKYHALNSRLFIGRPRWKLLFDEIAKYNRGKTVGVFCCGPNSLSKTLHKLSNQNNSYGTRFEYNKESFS
# NADPH oxidase 2 (Homo sapiens), sequence (P04839 whole entry, looked up): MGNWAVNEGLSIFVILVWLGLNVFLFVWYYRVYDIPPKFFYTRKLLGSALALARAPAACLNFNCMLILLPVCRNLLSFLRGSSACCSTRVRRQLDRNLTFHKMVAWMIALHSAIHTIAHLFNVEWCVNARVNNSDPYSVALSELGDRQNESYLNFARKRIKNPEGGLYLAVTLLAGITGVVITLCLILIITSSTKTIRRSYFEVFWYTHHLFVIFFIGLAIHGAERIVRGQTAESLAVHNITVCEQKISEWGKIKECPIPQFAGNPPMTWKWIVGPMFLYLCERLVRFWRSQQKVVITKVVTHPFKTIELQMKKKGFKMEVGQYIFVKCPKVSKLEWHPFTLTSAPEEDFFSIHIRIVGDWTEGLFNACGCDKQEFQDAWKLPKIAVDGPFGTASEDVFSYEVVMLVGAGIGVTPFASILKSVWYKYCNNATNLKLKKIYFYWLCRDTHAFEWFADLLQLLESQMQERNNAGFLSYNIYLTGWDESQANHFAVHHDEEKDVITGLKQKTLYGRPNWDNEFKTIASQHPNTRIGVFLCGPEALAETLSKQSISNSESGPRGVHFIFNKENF
SMILES,composite z-score [1],z-score [2],z-score [3],z-score [4],z-score [5],composite z-score [6],composite z-score [7],composite z-score (Torsin-1A (Homo sapiens) [8]),composite z-score (Torsin-1A (Homo sapiens) [9]),composite z-score [10],z-score [11],composite z-score [12],z-score [13],z-score [14],z-score [15],z-score [16],z-score [17],z-score [18],z-score [19],z-score [20]
C#CCN(Cc1ccccc1Br)C(/C=C/c1ccccc1)CO (stereo not given),-0.15,-4.79 (inactive),0.825 (inactive),5.19 (inactive),-1.04 (inactive),-0.175,-0.283,0.0428,-0.653,-0.0683,-0.585 (inactive),-0.226,12.5 (active),2.61 (inactive),-1.31 (inactive),0.696 (inactive),-0.188,0.28 (inactive),-0.157 (inactive),-2.02
O=C1C2C=CC(C(O)C(c3ccccc3)c3ccccc3)N(n3cnnc3)C2C(=O)N1Cc1ccccc1 (stereo not given),0.159,-0.0706 (inactive),0.738 (inactive),0.182 (inactive),0.202 (inactive),1.12,0.057,0.0613,0.142,-0.0479,-1.48 (inactive),0.169,2.36 (inactive),1.26 (inactive),-0.218 (inactive),0.949 (inactive),-0.429,0.67 (inactive),-2.83 (inactive),-0.766
COC(=O)[C@@]1(Cc2ccc(F)cc2)[C@H]2c3cc(C(=O)N(C)C)n(Cc4ccc(S(C)(=O)=O)cc4)c3C[C@H]2CN1C(=O)c1ccccc1,0.0577,-0.845 (inactive),-0.65 (inactive),0.766 (inactive),-0.428 (inactive),1.02,0.266,0.33,0.0685,-0.447,-0.367 (inactive),0.277,1.32 (inactive),0.495 (inactive),1.01 (inactive),0.739 (inactive),-0.594,0.713 (inactive),0.668 (inactive),0.274
CCOC(=O)C[C@H]1[C@H](OC(=O)Cc2ccc3c(c2)OCO3)[C@@H](NC(=O)c2ccc(-c3ccccc3)cc2)c2cc(OCCCO)ccc2N1C(=O)Cc1ccc(OC)cc1,0.267,-0.921 (inactive),-0.304 (inactive),6.24 (inactive),0.0489 (inactive),0.0687,-0.0754,0.0816,0.394,0.965,2.84 (inactive),0.123,25.4 (active),11.2 (active),-0.67 (inactive),0.464 (inactive),1.74,-1.35 (inactive),1.26 (inactive),2.24
CN(C)CCCNC(=O)[C@@]1(c2ccc([N+](=O)[O-])cc2)CC(=O)N(C2CCCCC2)[C@@H]1c1ccc(CO)cc1,-0.217,-0.406 (inactive),0.382 (inactive),0.234 (inactive),-0.342 (inactive),0.494,0.0342,-0.485,-0.161,0.371,0.0097 (inactive),0.0793,1.31 (inactive),0.346 (inactive),2.09 (inactive),-0.0633 (inactive),-0.0223,1.84 (inactive),1.31 (inactive),0.787
[N-]=[N+]=NCc1ccccc1[C@@H]1OC(c2ccc(OCCCO)cc2)=N[C@]1(CCS(=O)(=O)c1ccccc1)C(=O)NCc1ccccc1,0.88,-1.86 (inactive),0.0656 (inactive),0.614 (inactive),-1.66 (inactive),1.09,1.09,0.248,0.467,1.4,-0.665 (inactive),1.43,16.4 (active),2.27 (inactive),1.75 (inactive),0.814 (inactive),-0.0212,-1.04 (inactive),0.0609 (inactive),-0.898
C[N+](C)(C)CCCC[C@@H]1NC(=O)[C@@H]2C[C@H](C(=O)NCCCCCN)[C@H](c3cccc(OCCO)c3)N2C1=O,-0.0878,0.288 (inactive),-0.165 (inactive),0.7 (inactive),0.508 (inactive),1.19,-0.117,0.345,-0.149,-0.125,-0.272 (inactive),-0.0412,1.85 (inactive),0.508 (inactive),0.214 (inactive),0.129 (inactive),-0.0726,0.79 (inactive),0.289 (inactive),1.54
C=CCOC(=O)[C@@H]1[C@H]2C(=O)O[C@H](c3ccccc3)[C@H](c3ccccc3)N2[C@H](c2ccc(OCCOC(=O)[C@@H]3C[C@@H]4C(=O)N[C@@H](CCCC[N+](C)(C)C)C(=O)N4[C@@H]3c3cccc(OCCO)c3)cc2)[C@@]12C(=O)Nc1ccc(I)cc12,0.596,-2.13 (inactive),-1.22 (inactive),0.0084 (inactive),1.83 (inactive),0.337,-0.122,0.993,1.15,1.99,-0.537 (inactive),0.121,2.82 (inactive),2.58 (inactive),2.24 (inactive),1.01 (inactive),-1.5,2.31 (inactive),0.862 (inactive),1.3
CCOC(=O)C=Cc1cc([N+](=O)[O-])ccc1O,-0.128,-4.44 (inactive),-0.283 (inactive),0.173 (inactive),-2.08 (inactive),0.572,-0.0523,0.437,0.328,-0.117,-1.72 (inactive),-0.104,26 (active),11.8 (active),2.13 (inactive),-0.816 (inactive),2.41,-4.11 (inactive),-2.98 (inactive),-3.76
COCCOC(=O)N1C(=O)[C@@]2(c3cc(C#CC4(O)CCCCCC4)ccc31)[C@H](c1ccc(O)cc1)N1[C@H](c3ccccc3)[C@H](c3ccccc3)OC(=O)[C@H]1[C@@H]2C(=O)Nc1nc2ccccc2s1,0.513,-0.073 (inactive),0.505 (inactive),1.42 (inactive),4.93 (inactive),1.19,0.741,0.549,0.821,1.35,-0.565 (inactive),1.76,0.69 (inactive),1.05 (inactive),0.207 (inactive),1.39 (inactive),-0.502,1.75 (inactive),0.507 (inactive),1.07
O=C1OCCC/C=C\[C@H]2OC34C=CCN(CCN5CCOCC5)C(=O)[C@H]3N(CCCO)C(=O)[C@@H]4C12 (stereo not given in full),-0.196,0.732 (inactive),1.46 (inactive),-0.484 (inactive),-0.947 (inactive),-0.388,-0.292,-0.222,1.01,-0.165,-0.478 (inactive),-0.284,2.38 (inactive),0.351 (inactive),-0.893 (inactive),-0.352 (inactive),-0.181,1.18 (inactive),0.481 (inactive),2.27
COCCOC(=O)N1C(=O)[C@@]2(c3cc(C#Cc4ccc(OC)cc4)ccc31)[C@H](C(N)=O)[C@H]1C(=O)O[C@H](c3ccccc3)[C@H](c3ccccc3)N1[C@@H]2c1ccccc1OCCO,0.753,-3.77 (inactive),-0.438 (inactive),-0.168 (inactive),-0.134 (inactive),0.784,0.398,0.666,1.81,1.66,-0.289 (inactive),0.358,4.42 (inactive),2.55 (inactive),-0.499 (inactive),1.59 (inactive),-0.413,2.38 (inactive),1.1 (inactive),1.44
CCCC[C@@H]1C[C@H]1[C@@H](NC(=O)c1ccco1)c1ccc(C(=O)OC)cc1,-0.195,-1.88 (inactive),-0.333 (inactive),0.0075 (inactive),1.58 (inactive),0.564,-0.154,-0.708,-0.319,-1.47,-2.59 (inactive),-0.214,1.59 (inactive),0.501 (inactive),0.394 (inactive),0.323 (inactive),-0.0467,-1.55 (inactive),-1.96 (inactive),1.82
CC(C)N1C(=O)c2ccccc2[C@](C)(C(=O)NCc2ccccc2)[C@@H]1c1ccc(CO)cc1,-0.111,-0.139 (inactive),0.261 (inactive),0.558 (inactive),-0.074 (inactive),-0.558,-0.154,1.3,-0.119,-0.0391,-0.884 (inactive),-0.101,1.53 (inactive),0.349 (inactive),0.24 (inactive),0.645 (inactive),0.0331,-0.291 (inactive),-0.0216 (inactive),-0.54
[N-]=[N+]=Nc1ccccc1[C@H]1OC(c2ccc(OCCCO)cc2)=N[C@@]1(Cc1ccccc1)C(=O)O,0.0316,-1.1 (inactive),-0.0839 (inactive),-0.0249 (inactive),-1.38 (inactive),0.365,0.0342,0.395,0.306,1.07,0.409 (inactive),0.346,32 (active),27.2 (active),1.65 (inactive),7.43 (inactive),-0.259,-0.0311 (inactive),1.5 (inactive),1.75
CCCCCN1CC=CC23O[C@@H]4/C=C\CCCOC(=O)C4[C@H]2C(=O)N(C(CO)C(C)C)[C@@H]3C1=O (stereo not given in full),0.175,-0.0623 (inactive),-1.6 (inactive),-0.899 (inactive),0.373 (inactive),-0.739,-0.128,-0.731,-0.436,0.976,1.52 (inactive),-0.113,0.724 (inactive),0.264 (inactive),0.29 (inactive),0.0866 (inactive),0.0595,1.59 (inactive),0.481 (inactive),2.17
